Data on 40 compounds can be found in PubChem BioAssay (NCI).

About 83,000 compounds went through this panel and 20% of them were active in at least one assay; those are over-represented in the sample as a whole.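 Activity criterion: percent growth below 10, measured after cells in 96-well plates were exposed to a single compound concentration for 48 hours.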 A number with no mark means an inactive call. Active and inactive are the calls of the source.

The assay deals with MOLT-4 leukemia. Description: NCI-60 one-dose screen, 48 h (100 = growth as untreated, 0 = no growth, -100 = all killed). The following applies: 10 µM unless noted. The method, then: Growth inhibition of the MOLT-4 human tumor cell line is measured as a screen for anti-cancer activity. Cells are grown in 96 well plates and exposed to the test compound for 48 hours. Compounds are tested at a single concentration, which is 10^-5 M for most compounds. The reported endpoint is percent growth (GI% or GIPRCNT), where numbers from 0 - 100% represent growth inhibition, and numbers from -100% - 0 represent cell death. For example, a value of 40 represents 60% growth inhibition. A value of 0 means no net growth occurred over the course of the experiment. A value of -40 indicates 40% of cells at the beginning of the experiment died by the end of the experiment. A value of -100 means all cells are dead at the end of the experiment.
NCI-60 Human Tumor Cell Lines Screen was performed using the standard one-dose NCI protocol, which is described in more detail at https://dtp.cancer.gov/discovery_development/nci-60/default.htm.
Compounds with GIPRCNT values below 10 were considered active. Activity score was based on GIPRCNT using the following formula: […]
Score is 0 for GIPRCNT values of 100 or above, 50 for GIPRCNT values of 0, and 100 for GIPRCNT values of -100.
As for `COc1ccc2c(c1)C(C)Cc1c(Cl)nc(C)nc1N2C` (stereo not given), the growth is 20.3%.
Then `O=C(CCN1CCCCC1)c1ccc(Cl)cc1`, with 108%.
For `CCOc1ccc(/C=C(\C#N)c2cc3ccccc3[nH]2)cc1` the value was 31.2%; for `CCOC(=O)C1=C(C(=O)c2ccc(Br)cc2)C(c2ccc(Br)cc2)NC(=S)N1` (stereo not given), 114%.
Then `COc1ccc(N(c2nc(-c3ccc([N+](=O)[O-])cc3)cs2)C(C)C)cc1`, with 68.5%; and `NC(=O)c1cccc(-c2ccc(S(=O)(=O)Nc3ccc4c(c3)N(C(=O)C3CC3)CCC4)cc2)c1`, with 57.8%.
With `C#C[C@]1(O)CC[C@H]2[C@@H]3CC=C4c5nc(Nc6ccccn6)sc5CC[C@]4(C)[C@H]3CC[C@@]21C`, the growth is -11.8% (active).
On to `CSc1nc(=S)c2nc(SC)n(-c3ccccc3)c2[nH]1`, for which the growth is 107%.
For `O=C(NCc1ccccc1)C(Cl)Cl` the value was 101%; for `CCCCC(CCCCCC(CCCC)C1NC(C)Cc2cc(OC)c(OC)cc21)C1NC(C)Cc2cc(OC)c(OC)cc21` (stereo not given), -63% (active).
For the compound `CCOC(=O)c1nn(C2CCCCO2)c2ccc(NC(=O)CSc3nc4ccccc4c(=O)[nH]3)cc12` (stereo not given), the growth is 103%.
For `O=S(=O)(c1ccc(N/N=C\c2ccccc2Cl)cc1)c1ccc(N/N=C/c2ccccc2Cl)cc1`, the growth is 65.1%.
For the compound `Clc1ccccc1/C=N\Nc1ccccn1`, the growth is 83.5%.
Regarding `CSc1nc2c(c(=O)n1C)C1(C(=O)N(Cc3ccccc3)c3ccccc31)c1c(nc(SC)n(C)c1=O)N2`, the growth was 99.9%.
Then `Nc1cc(C(=O)O)[nH]c(=S)n1`, with 101%; and `CC(C)C1=NOC(=O)C1=Cc1cn(-c2ccccc2)nc1-c1cccc([N+](=O)[O-])c1`, with 3.44% (active).
Then `COc1ccc2nc3cc(Cl)ccc3c(Nc3ccc(O)cc3)c2c1`, with 9.49% (active).
For `C#C[C@]1(O)CC[C@H]2[C@@H]3CC=C4c5nc(Nc6ccc(OC)cc6OC)sc5CC[C@]4(C)[C@H]3CC[C@@]21C` the value was 4.56% (active).
Take `Oc1ccc(N=Nc2nccs2)c(O)c1`: the growth was 11.8%.
Then `COc1ncc(-c2ccc3nc(N)n(-c4ccccc4C(F)(F)F)c(=O)c3c2)cc1S(=O)(=O)Nc1ccc(F)cc1F`, with 74.5%.
Then `C[C@]12CCc3c(ccc4cc(O)ccc34)[C@@H]1CC[C@H]2O`, with 95.1%.
For `C=C(C)[C@@H]1CC[C@]2(C(=O)NCCCCCCN(CCCN)CCCN)CC[C@]3(C)[C@H](CC[C@@H]4[C@@]5(C)CC[C@H](OCCCN)C(C)(C)[C@@H]5CC[C@]43C)[C@@H]12` the value was 10.1% [100 µM].
As for `C[C@H]1[C@H](C)CC[C@]2(C(=O)O)CC[C@]3(C)C(=CC[C@@H]4[C@@]5(C)C/C(=C/c6cccnc6)[C@H](O)C(C)(C)[C@@H]5CC[C@]43C)[C@H]12`, the growth is 2.42% [100 µM] (active).
Then `Oc1cc(Nc2ccnc3cc(Cl)ccc23)c2ncccc2c1`, with 68.9%.
Then `Cc1ccc2c(c1)/C(=N\N=C/c1cn(C(C)C)c3ccccc13)C(=O)N2`, with -10% (active); and `CN(C)c1ccc(N=Nc2ccc3ccccc3c2)cc1`, with 80.8%.
Then `c1cc2ccc3cc2cc1CNCCN1CCNCc2ccc4ccc(cc4c2)CNCCN(CCNC3)CCNCc2ccc3ccc(cc3c2)CNCC1`, with 8.03% (active).
Regarding `CC(C)OC(=O)Nc1cc(F)c(F)cc1F`, the growth was 103%.
As for `CCOC(=O)c1sc2nc(-c3cc(OC)c(OC)c(OC)c3)nc(N3CCOCC3)c2c1C`, the growth is 17.1%.
For `CCOc1cc(NC(=O)c2ccccc2)c(OCC)cc1N` the value was 101%; for `COc1ncc(-c2ccc3nccc(C#CCCCCC(=O)O)c3c2)cc1NS(=O)(=O)c1ccc(F)cc1F`, 29%.
For `C=C(C)[C@@H]1CC[C@]2(C(=O)NCCNCCNCCN)CC[C@]3(C)[C@H](CC[C@@H]4[C@@]5(C)CCC(=O)C(C)(C)[C@@H]5CC[C@]43C)[C@@H]12` the value was -16.3% [100 µM] (active); for `O=C1COCCN1c1ccc(NCc2cn(Cc3ccccc3)c3ccccc23)cc1`, 102%; for `COc1ccc2c3ccnc(C(F)(F)F)c3n(CCCCN)c2c1`, 51%.
For `CC(=O)Nc1ccc2nc3ccc(NC(C)=O)cc3[n+](-c3ccccc3)c2c1` the value was 38.9%.
On to `CCCCCCCCCCCCCCNC(=O)Nc1ccc(Cl)c(Cl)c1`, for which the growth was 103%.
For `COc1cc(/C=C/C(=O)/C=C/c2ccc(-n3ccnc3C)cc2)ccc1O` the value was 32.4%.
For `CCOC(=O)c1cnc2ccc(Br)cc2c1Nc1cccc(S(N)(=O)=O)c1` the value was 85.1%.
Then `CCN(CC)CC(C)Nc1ccc(C)c2sc3ccccc3c(=O)c12` (stereo not given), with 24.6%.
Turning to `CCNC(=O)N1CCc2c(Cl)c3c(c(OC)c2[C@@H]1[C@H]1OCc2c1ccc(OC)c2OC)OCCO3`, the growth is 30.8%.
